Laboratory results as given in PubChem BioAssay (NCATS).
Inconclusive results are not listed. Where a call stands in place of a potency, no number is given. Calls of active or inactive are those of the source. Calls follow the shape of the dose curve; as a rule, active = well fitted curve in the direction sought with a large enough effect; inconclusive = small, poorly fitted or top-dose-only effect, or another doubt; inactive = no such curve, though single readings can be large; an effect the other way counts as inactive or inconclusive.

What was measured:
[1] = BET inhibitor-based combinations targeting novel dependencies in MECOM-rearranged (r) AML: UCSD-AML1 cell line (AID 2202235); also: nearly all actives have a fitted effect of over 40% in size; also: potency is read from the fitted curve at half-maximal effect
Procedure, shortened: (§1)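 Seeding density was 500 cells/well, and drug exposure lasted 48 hr under standard culture conditions. Read-out used CellTiter-Glo reagent with a 15 min room-temperature incubation before luminescence measurement; AUC and Z-AUC summarize the normalized responses.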

[2] = BET inhibitor-based combinations targeting novel dependencies in MECOM-rearranged (r) AML: HNT-34 cell line (AID 2202234); also: nearly all actives have a fitted effect of over 35% in size
Procedure, shortened: as §1

[3] = BET inhibitor-based combinations targeting novel dependencies in MECOM-rearranged (r) AML: AML-194 cell line (AID 2202237; also: nearly all actives have a fitted effect of over 40% in size; also: potency is read from the fitted curve at half-maximal effect)
Procedure, shortened: (§2)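 Readout: CellTiter-Glo luminescence. Exposure: 48 h, 11 concentrations, 500 cells/well. Metric: AUC and within-line Z-AUC after DMSO/empty-well normalization.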

[4] = BET inhibitor-based combinations targeting novel dependencies in MECOM-rearranged (r) AML: MV-4-11 cell line (AID 2202233); also: nearly all actives have a fitted effect of over 45% in size; also: potency is read from the fitted curve at half-maximal effect
Procedure, shortened: as §1

[5] = BET inhibitor-based combinations targeting novel dependencies in MECOM-rearranged (r) AML: AML-191 cell line (AID 2202236; also: nearly all actives have a fitted effect of over 35% in size; also: potency is read from the fitted curve at half-maximal effect)
Procedure, shortened: as §2

Compound | Potency [1] | Potency [2] | Potency [3] | Potency [4] | Potency [5]
CN(C)CCOc1ccc(/C(=C(/CCCl)c2ccccc2)c2ccccc2)cc1 | inactive |  |  |  | 
CN1C(=O)N(c2cc(Cl)cc(Cl)c2)C(=O)[C@]12CN(Cc1cc(C(=O)O)cs1)C[C@H]2c1ccc(C#N)cc1 | inactive | inactive | inactive |  | 
COc1c(Nc2ncc(Cl)c(N[C@H]3[C@H](C(N)=O)[C@@H]4C=C[C@@H]3C4)n2)ccc2c1CCC(N1CCOCC1)CC2 (some centres undefined) | inactive |  | inactive | 0.525 µM (active) | 18.6 µM (active)
Cc1ccc([C@@H]2O[C@H](CO)[C@@H](O)[C@H](O)[C@H]2O)cc1Cc1ccc(-c2ccc(F)cc2)s1 | inactive |  | inactive | 13.2 µM (active) | 20.9 µM (active)
Cc1ccc(-c2ncc(Cl)cc2-c2ccc(S(C)(=O)=O)cc2)cn1 | inactive |  | inactive | inactive | inactive
CN(C)CCNC(=O)COc1c2cccc1Cc1cccc(c1OCC(=O)NCCN(C)C)Cc1cccc(c1OCC(=O)NCCN(C)C)Cc1cccc(c1OCC(=O)NCCN(C)C)C2 | 0.428 µM (active) |  |  |  | 0.428 µM (active)
CC[C@H](C)[C@@H]([C@@H](CC(=O)N1CCC[C@H]1[C@H](OC)[C@@H](C)C(=O)N[C@@H](Cc1ccccc1)c1nccs1)OC)N(C)C(=O)[C@@H](NC(=O)[C@H](C(C)C)N(C)C)C(C)C |  | inactive | inactive |  | inactive
Cc1nc(C)c(CN2CCN(C(c3ccc(F)cc3)c3ccc(F)cc3)CC2)nc1C |  |  | 20.9 µM (active) | 18.6 µM (active) | 
Cc1c(O)cccc1C(=O)NC(CSc1ccccc1)C(O)CN1CC2CCCCC2CC1C(=O)NC(C)(C)C (centres undefined) |  |  | 26.3 µM (active) |  | 
